# Bioassay records as filed in PubChem.
# IDH1 R132H inh: qHTS for Inhibitors of mutant isocitrate dehydrogenase 1 (IDH1): qHTS | Potency, µM (doses to about 76.6 µM), inactives show at the top dose activity change, negative = inhibition, usual class: inhibitors | AID 602179, 2012 | IDH1-R132H enzyme, NADPH consumption, diaphorase/resazurin fluorescence | actives 0.093% (n = 390,000); also: % is scaled to controls: 0 for no effect and ±100 for the full control effect; nearly all actives have a fitted effect of over 65% in size
# Target sequence (O75874 whole entry R132H, stated change not applied): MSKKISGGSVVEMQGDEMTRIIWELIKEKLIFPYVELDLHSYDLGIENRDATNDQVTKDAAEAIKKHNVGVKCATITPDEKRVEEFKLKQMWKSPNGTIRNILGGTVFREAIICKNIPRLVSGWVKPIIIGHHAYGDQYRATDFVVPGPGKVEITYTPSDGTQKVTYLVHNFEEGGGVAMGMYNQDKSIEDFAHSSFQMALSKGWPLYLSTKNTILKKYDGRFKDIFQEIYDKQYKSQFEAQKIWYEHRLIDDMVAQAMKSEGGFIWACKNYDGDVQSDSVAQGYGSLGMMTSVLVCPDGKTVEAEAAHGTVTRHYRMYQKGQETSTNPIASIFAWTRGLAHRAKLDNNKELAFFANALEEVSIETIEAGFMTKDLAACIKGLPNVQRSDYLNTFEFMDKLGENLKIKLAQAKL
#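 IDH1-R132H (0.5 ug/mL) preincubated 30 min with compound, then NADPH (0.016 mM) and alpha-KG (2 mM) added; 80 min at RT, pH 7.5. Remaining NADPH coupled via diaphorase/resazurin to fluorescence (540/590 nm); concentration-response curves normalized to no-enzyme control.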
# A549 tox: Nrf2 qHTS screen for inhibitors: counterscreen for cytotoxicity; A549 ARE-Fluc cells, CellTiter-Fluor viability, 18-24 h; Potency, µM (titrated, usually from 46 µM), for the others: top-dose activity change, negative = cytotoxicity, usual class: inhibitors; actives 0.16% (n = 390,000); AID 504648, 2011; also: % is scaled to controls: 0 for no effect and ±100 for the full control effect
#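 A549 ARE-Fluc cells in 5% FBS OPTI-MEM, 5000 cells/well, rested 2 h then exposed to compounds in concentration-response for 18-24 h at 37 °C. Viability by CellTiter-Fluor fluorescence (Ex 405/Em 525) after 30 min; luciferase luminescence (BugLite, 15 min, RT) read afterwards.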
# ELG1 DNA repair: qHTS screen for small molecules that inhibit ELG1-dependent DNA repair in human embryonic kidney (HEK293T) cells expressing luciferase-tagged ELG1; HEK293T ELG1-luciferase reporter, luminescence, 16 h; DNA damage induced by 5-fluorouridine; Potency, µM (highest dose often 46.1 µM), for the others: at the top dose activity change, negative = inhibition, most hits filed as inhibitors; actives 2.3% (n = 330,000); also: % is scaled to controls: 0 for no effect and ±100 for the full control effect; nearly all actives have a fitted effect of over 55% in size
#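 Cells (2,000 per well) received 5-fluorouridine plus test compound or DMSO and were incubated 16 hr at 37 °C, 5% CO2. Luciferase activity was read by luminescence 30 min after ONE-Glo addition; signal suppression marked inhibition of damage-induced ELG1 function.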
# Nrf2 activator: qHTS of Nrf2 Activators; AREc32 ARE-luciferase reporter (MCF7-derived line), luminescence, 24 h; Potency, µM (titrated, usually from 46.1 µM), for the others: at the top dose activation, hits mostly activators; actives 0.31% (n = 410,000); AID 624171, 2012; also: % of control where 0% means no effect; nearly all actives have a fitted effect of over 65% in size
#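 Each well held 1000 AREc32 cells, which were incubated with compound for 24 hr at 37 deg C after overnight attachment, and ARE reporter activity was quantified by firefly luciferase luminescence.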
# Nrf2 inh: Nrf2 qHTS screen for inhibitors. A549 ARE-Fluc reporter, luciferase luminescence, 18-24 h. Potency, µM (doses to about 46 µM), inactives show at the top dose activity change, negative = inhibition, usual class: inhibitors. actives 2.1% (n = 360,000); also: % is scaled to controls: 0 for no effect and ±100 for the full control effect; nearly all actives have a fitted effect of over 60% in size
#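 Two sequential reads on A549 ARE_Fluc cells exposed to compound for 18-24 h: a CellTiter-Fluor fluorescence read for viability, then a luciferase luminescence read for Nrf2/ARE activity.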
# The depositor's hits bear a star; u = inconclusive; x = no result shown; [ ] = remark or other dose. A selection: hits, their analogues and other compounds. The true share with any hit is near 3.8%. Calls follow the shape of the dose curve; as a rule, active = well fitted curve in the direction sought with a large enough effect; inconclusive = small, poorly fitted or top-dose-only effect, or another doubt; inactive = no such curve, though single readings can be large; an effect the other way counts as inactive or inconclusive. Potency is read from the fitted curve at half-maximal effect.
SMILES,IDH1 R132H inh,A549 tox,ELG1 DNA repair,Nrf2 activator,Nrf2 inh
CCc1ccc(C(=O)NNc2ccc(C)c(Cl)c2)cc1,-1%,0%,18µM*,5%,7%
O=C1c2cccc(OCC(=O)N3CCCc4ccccc43)c2CCN1Cc1cccnc1,1%,-3%,7.3µM*,3%,-59%
COc1ccc(CCNc2nc(N3CCCCC3)nc(N3CCCCC3)n2)cc1OC,1%,-30%,21µM*,3%,u
CCOc1ccccc1-c1noc(CSc2nnc(-c3ccccc3)n2-c2ccc(F)cc2)n1,17%,u,x,0%,-77%
Cc1ccc(C(c2nnnn2C2CCCCC2)N(C)C2CCCCC2)cc1 (stereo not drawn),1%,1%,-15%,0%,26µM*
COc1ccc(CNC(=O)c2ccc(-c3nc(CSc4ccccc4)c(C)o3)cc2)c(OC)c1,0%,9%,x,6%,9%
CCn1cc2nc(SCC(=O)Nc3cc(OC)cc(OC)c3)n(Cc3ccc(Cl)cc3)c(=O)c2n1,4%,-21%,x,0%,u
COc1ccc(C2c3c(ncn(CCc4ccccc4)c3=N)Oc3ccc4ccccc4c32)cc1OC (stereo not drawn),x,-14%,x,x,-6%
CC1CCN(Cc2c(C(=O)N/N=C/c3cc(Cl)ccc3O)nnn2-c2nonc2N)CC1,-1%,-6%,2.1µM*,0%,-25%
Cc1cccc2cc(CN(Cc3ccco3)C(=O)NC3CCCCC3)c(=O)[nH]c12,3%,12%,7.3µM*,0%,-12%
CCCCn1c(=O)[nH]c(=O)c2c1nc(-c1ccsc1)n2Cc1ccccc1,0%,-3%,18µM*,6%,x
CCCCCn1c(-c2ccc(OC)c(OC)c2)nc2ccccc21,15%,4%,x,5%,20%
Cc1cc(NC(=O)COC(=O)[C@@H]2CCCN2C(=O)c2cccs2)no1,3%,13%,x,9%,19%
Cc1ccccc1OCC(=O)Nc1ccccc1OCc1cc(=O)n2ccccc2n1,16%,0%,x,0%,x
C=CCn1c(N)c(C(=O)OC(C)CC)c2nc3ccccc3nc21 (stereo not drawn),5%,8%,-26%,-1%,u
Cc1ccc(NC(=O)CSc2ccc(-c3ccccn3)nn2)c(C)c1,29%,-2%,21µM*,0%,-19%
COCCCn1c(=O)c2sccc2n2c(CCCC(=O)Nc3cccc(C(F)(F)F)c3)nnc12,-3%,-9%,x,0%,-12%
C[C@@H]1C[C@H]2[C@@H]3C[C@H](F)C4=CC(=O)C=C[C@]4(C)[C@@]3(Cl)[C@@H](O)C[C@]2(C)[C@H]1C(=O)COC(=O)C(C)(C)C,-2%,-5%,u,-1%,0.0065µM*
COc1ccc(C(=O)c2ccc(N3CCN(C(=O)c4ccc(F)cc4)CC3)c(F)c2)cc1Br,9%,-12%,21µM*,0%,u
CC(C)(C)c1ccc(NC(=O)CSc2nnc3scc(-c4ccccc4)n23)cc1,x,-1%,x,1%,16µM*
COc1cc(NC(=O)CNc2cccc(S(=O)(=O)N3CCCC3)c2)cc(OC)c1,-1%,-12%,u,-1%,u
O=C1CCCC2=C1C1(CCCC1)N=C(Nc1nc3cc(Cl)ccc3o1)N2,x,2%,x,x,u
CCOC(=O)c1cc(-c2ccccc2)n(CCC(=O)N2CCN(c3ccccn3)CC2)c1C,7%,6%,23µM*,5%,-9%
Cn1c(=O)c2sccc2n(Cc2cccc(Br)c2)c1=O,-12%,-1%,1%,0%,10µM*
COc1cc(/C=N/NC(=O)c2ccc3nc[nH]c3c2)cc(OC)c1OC,18%,-12%,0%,-1%,-13%
